# Source: paper PMC5540273 (PLoS ONE, 2017)
# Legend:
# Details in all cases: concentration: 1 μM, replicates: in singlicate; n = 1
# IKK-alpha = tested on: T1, IKK-alpha
# T1 construct: gene CHUK
# IKK-beta = tested on: T2, IKK-beta
# T2 construct: gene IKBKB
# IKK-epsilon = tested on: T3, IKK-epsilon
# T3 construct: gene IKBKE
# INSRR = tested on: INSRR
# INSR = tested on: INSR
# IRAK1 = tested on: IRAK1
# IRAK3 = tested on: IRAK3
# IRAK4 = tested on: IRAK4
# ITK = tested on: ITK
# [1] = tested on: JAK1(JH1domain-catalytic)
# [2] = tested on: JAK1(JH2domain-pseudokinase)
# [3] = tested on: JAK2(JH1domain-catalytic)
# [4] = tested on: JAK3(JH1domain-catalytic)
# JNK1 = tested on: T4, JNK1
# T4 construct: gene MAPK8
# JNK2 = tested on: T5, JNK2
# T5 construct: gene MAPK9
# JNK3 = tested on: T6, JNK3
# T6 construct: gene MAPK10
# KIT-autoinhibited = tested on: KIT-autoinhibited
# KIT = tested on: KIT
# LATS1 = tested on: LATS1
# LATS2 = tested on: LATS2
# 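Further: KINOMEscan kinase panel screen.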
SMILES,%Inh (IKK-alpha) [%],%Inh (IKK-beta) [%],%Inh (IKK-epsilon) [%],%Inh (INSRR) [%],%Inh (INSR) [%],%Inh (IRAK1) [%],%Inh (IRAK3) [%],%Inh (IRAK4) [%],%Inh (ITK) [%],%Inh [1] [%],%Inh [2] [%],%Inh [3] [%],%Inh [4] [%],%Inh (JNK1) [%],%Inh (JNK2) [%],%Inh (JNK3) [%],%Inh (KIT-autoinhibited) [%],%Inh (KIT) [%],%Inh (LATS1) [%],%Inh (LATS2) [%]
CS(=O)(=O)c1cccc(CNc2nc(Nc3ccc4c(c3)CCC(=O)N4)ncc2C(F)(F)F)c1,0,0,48,20,16,0,22,0,0,50,94.3,99.6,100,49,27,48,30,44,0,0
CN(C)CCNS(=O)(=O)c1ccc(-c2ccnc3[nH]ccc23)cc1 [GSK977620],85,98.8,2,0,0,55,45,17,54,12,0,82,56,29,17,15,0,9,29,93
NCCC(NC(=O)c1cc(Br)c(-c2ccnc3[nH]ccc23)s1)c1ccccc1.O=C(O)C(F)(F)F.O=C(O)C(F)(F)F (centres unmarked) [GSK1307810],52,57,17,0,0,96.8,9,0,7,79,0,97.1,98.7,30,15,16,0,73,83,93
CCn1cnc2c(NCc3ccccc3)ncnc21 [SKF-96418],26,19,0,0,2,25,0,0,0,6,24,40,5,11,0,0,9,0,0,0
COC(=O)Nc1nc2cc(Oc3ccc(NC(=O)Nc4cccc(SC)c4)cc3)ccc2[nH]1.Cl [GW697999],35,0,10,0,0,36,24,12,26,2,0,0,0,16,16,0,50,99.9,43,0
Cc1cc(-c2ccnc(Nc3cccc(C#N)c3)n2)cc(C)c1O [GSK1440913],61,67,28,23,0,52,82,11,9,0,78,92.6,74,98.9,77,99,0,49,0,0
CC(C)c1nc(-c2cccc(NS(=O)(=O)c3c(F)cccc3F)c2)c(-c2ccnc(Nc3ccc(N4CCOCC4)nc3)n2)s1.Cl [GSK1723980],0,0,39,0,0,0,1,6,95.7,0,44,36,92.3,23,31,7,0,99.9,4,0
c1ccc(Oc2ccc(Nc3ccnc4cc(-c5ccc(CN6CCCCC6)o5)ccc34)cc2)nc1 [GW567143],12,8,0,5,10,24,0,6,10,0,0,2,0,22,30,7,8,96.5,0,0
CC(C)c1nc(-c2ccc(F)c(NS(=O)(=O)c3c(F)cccc3F)c2)c(-c2ccnc(Nc3ccc(N4CCOCC4)nc3)n2)s1 [GSK1804250],0,0,23,2,11,0,3,0,9,17,0,4,69,32,70,77,0,97.8,0,0
Cc1ccccc1CC(=O)N1CCc2cc(-c3cn(C)c4ncnc(N)c34)ccc21 [GSK2603346],12,28,49,8,0,0,0,6,20,5,0,26,0,1,13,7,1,99.8,0,0
CC(C)NCC(Cc1ccccc1)NC(=O)c1cc(Br)c(-c2ccnc3[nH]ccc23)s1.Cl.Cl (centres unmarked) [GSK1383281],0,23,30,0,0,15,2,12,3,35,0,71,82,28,12,12,0,50,100,70
O=C1NC(=O)C(c2ccccc2Cl)=C1Nc1cccc(Cl)c1 [SB-342409],18,36,0,1,7,28,0,32,14,1,0,24,65,19,12,3,0,0,0,0
COC(=O)Nc1nc2ccc(Oc3ccc(CC(=O)Nc4cc(C(F)(F)F)ccc4F)cc3)cc2[nH]1 [GW680903],7,1,0,0,0,26,0,14,14,6,0,7,0,1,6,0,8,100,12,0
CN(C)CCOc1ccc(-c2cc(-c3ccc(Cl)c(O)c3)c(-c3ccncc3)[nH]2)cc1.Cl.Cl [SB-684387],9,82,30,0,14,16,0,0,0,20,23,33,10,3,34,36,2,5,0,30
CCNC(=O)/C=C/c1n[nH]c2cc(Sc3ccccc3C(=O)NC)ccc12,26,20,8,34,0,33,9,0,0,0,0,0,18,15,4,0,95,100,17,22
Cl.Cl.NCC(NC(=O)c1cc(-c2cccnc2)c(-c2ccnc3[nH]ccc23)s1)c1ccccc1 (centres unmarked) [GSK1323434],14,54,21,0,0,76,1,8,10,15,0,31,79,44,61,41,0,19,0,11
Cn1cc(-c2ccc3c(c2)CCN3C(=O)Cc2cc(F)cc(C(F)(F)F)c2)c2c(N)ncnc21 [GSK2635225],0,0,75,0,31,8,0,0,5,9,3,10,0,0,13,0,16,100,0,4

SMILES,%Inh (IKK-alpha) [%],%Inh (IKK-beta) [%],%Inh (IKK-epsilon) [%],%Inh (INSRR) [%],%Inh (INSR) [%],%Inh (IRAK1) [%],%Inh (IRAK3) [%],%Inh (IRAK4) [%],%Inh (ITK) [%],%Inh [1] [%],%Inh [2] [%],%Inh [3] [%],%Inh [4] [%],%Inh (JNK1) [%],%Inh (JNK2) [%],%Inh (JNK3) [%],%Inh (KIT-autoinhibited) [%],%Inh (KIT) [%],%Inh (LATS1) [%],%Inh (LATS2) [%]
COc1cc(Nc2nccc(N3CCC(NC(=O)Nc4ccc5c(c4)OCO5)C3)n2)cc(OC)c1OC (centres unmarked) [GSK1379766],27,11,29,0,25,80,85,44,10,12,47,89,0,34,0,35,5,66,0,12
Cc1ccc(NC(=O)c2ccc(Cl)c(Cl)c2)cc1-c1ccc(C(=O)Nc2ccncc2)cc1 [GSK1398460],0,10,24,0,0,0,3,7,10,9,0,0,0,11,4,0,9,100,0,3
Nc1cccc(-c2ccc3c(N)n[nH]c3c2)c1 [GSK2193613],0,0,11,0,0,10,0,0,10,0,12,8,0,18,13,3,83,23,0,27
Nc1ncc(-c2cn[nH]c2)c2scc(-c3ccc4c(c3)CCN4C(=O)Cc3ccccc3)c12 [GSK2593067],0,31,50,24,13,0,25,0,25,2,0,43,0,13,12,2,12,100,0,55
COc1ccc(C)c(Nc2ccnc(Nc3ccc(-c4cnc[nH]4)cc3)n2)c1.Cl [GW784041],0,0,0,0,0,0,35,0,18,100,76,14,0,14,0,0,0,70,12,0
Cc1cc(-c2c(-c3ccc(F)cc3)ncn2CCCN2CCOCC2)nc(N)n1 [SB-222517],0,0,0,26,8,0,0,0,6,0,57,16,0,5,0,0,20,15,15,0
CN(C)c1ncnc2nc[nH]c12 [SKF-31736],23,15,0,9,0,43,0,4,0,0,34,0,30,23,0,0,19,0,0,0
COc1cc(Nc2ccnc3cc(-c4ccncc4)ccc23)cc(OC)c1OC.Cl [GW494610],23,13,0,13,8,24,0,10,0,33,0,12,0,49,54,37,0,76,0,0
COc1cc(Nc2nccc(N3CCC(NS(=O)(=O)c4ccc(NC(C)=O)cc4)CC3)n2)cc(OC)c1OC [GSK1379825],24,14,11,0,0,74,85,44,17,20,83,96.3,8,44,37,31,0,90,0,0
CNc1nccc(-c2ccc3c(N)n[nH]c3c2)n1 [GSK2206003],90,81,17,0,11,49,49,0,24,0,57,47,15,46,36,29,0,57,0,17
Cc1cccc(Nc2nc(NCCN)ncc2C(N)=O)c1 [GSK1292139],28,16,0,0,22,61,0,60,8,27,96.6,54,0,43,4,23,9,72,0,76
Cc1ccc(NC(=O)c2cccc(N3CCCCC3)c2)cc1-c1ccc(C(=O)NCC2CC2)cc1 [GSK1917008],54,29,15,4,12,17,11,20,26,0,19,15,0,22,30,10,6,79,0,16
Cn1cc(-c2cnc(N)c3c(-c4ccc5c(c4)CCN5C(=O)Cc4ccccc4)csc23)cn1 [GSK2593074],0,0,59,13,12,0,5,0,23,0,0,26,0,13,0,0,32,100,1,23
Cn1cc(-c2ccc3c(c2)CCN3C(=O)Cc2cc(F)cc(F)c2F)c2c(N)ncnc21 [GSK2634140],0,12,75,0,0,7,6,0,20,1,0,11,0,15,24,4,0,99.1,80,7
Cc1ccc(NC(=O)c2ccnc(N3CCCCC3)c2)cc1-c1ccc(C(=O)NCC2CC2)cc1 [GW775610],0,0,0,0,0,0,0,0,51,52,0,90,95.2,42,43,28,8,87,0,0
N#CC1(c2cccc(C(=O)Nc3cccc(Oc4ccc5nc(NC(=O)C6CC6)sc5n4)c3)c2)CC1,0,0,0,0,0,0,0,0,0,8,15,0,0,0,0,0,76,99.9,0,0
CN(c1ccc(NC(=O)Nc2cccc(Cl)c2)cc1)c1ccnc(N)n1.Cl [GW830707],0,0,8,3,0,0,31,0,0,0,0,27,0,0,0,0,45,100,18,0
